Screening data: PubChem, several laboratories
A selection: hits, their analogues and other compounds. The true share with any hit is near 5.1%.
RAM inhibit: blocks the yeast RAM network. 1.8% of 190,000 active. S. cerevisiae dse1pr::URA3 reporter, 5-FOA growth OD615, 2 d; analog-sensitive cbk1-as2 kinase mutant strain. inhibition, % at 50 µM;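 active = inhibition above a set limit, 3 SD over mean compound inhibition, cut at about 8.4% in these data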;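 note: 0% = DMSO-only wells with no growth and 100% = 10 µM 1-NA-PP1 full growth; inhibition rescues growth on 5-FOA so higher OD means more RAM inhibition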
S1P4 ag: human S1P4 receptor agonism; O95977; S1P4-expressing cell line, agonist reporter assay; activation, % at 4.98 µM; 0.35% of 220,000 active; AID 1509; in the data active = activation above about 11%;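 note: 0% = DMSO vehicle and 100% = reference agonist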
KCC2 mod: modulates chloride dependent transport by human KCC2. KCC2 cells, thallium flux FluoZin-2 fluorescence. AID 1456. B-score of Tl+ flux slope (higher = more flux/activation; lower = inhibition) at 10 µM. 2.2% of 190,000 active. Q9H2X9;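 active = thallium flux slope and its plate-corrected score both differing from the plate sample mean at a set confidence after two filtering rounds, in either direction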;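 note: slope of fluorescence scaled to starting intensity during 10 to 20 s after thallium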
ROMK mod: modulates human ROMK potassium channel activity; Tet-inducible ROMK, thallium flux fluorescence; actives lie on both sides; P48048; B-score at 10 µM; 2% of 130,000 active;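 active = signal ratio slope over the read window, or its plate-corrected B-score, at least 3 SD from the plate mean, either direction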;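 note: B-score of the F/F0 ratio slope over 7 to 12 s after thallium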
Target sequence (P48048 whole entry, looked up): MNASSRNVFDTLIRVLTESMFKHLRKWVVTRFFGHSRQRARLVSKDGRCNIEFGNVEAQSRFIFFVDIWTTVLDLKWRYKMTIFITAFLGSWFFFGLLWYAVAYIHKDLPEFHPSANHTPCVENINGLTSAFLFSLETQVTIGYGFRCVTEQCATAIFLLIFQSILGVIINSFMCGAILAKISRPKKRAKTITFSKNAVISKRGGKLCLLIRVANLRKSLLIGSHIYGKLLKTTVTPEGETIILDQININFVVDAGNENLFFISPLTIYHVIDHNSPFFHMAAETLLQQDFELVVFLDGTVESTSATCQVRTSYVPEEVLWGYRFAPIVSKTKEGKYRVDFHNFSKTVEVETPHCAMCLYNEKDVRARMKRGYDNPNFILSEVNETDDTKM
S1P3 antag: antagonists of human S1P3 receptor | Q99500 | CHO S1P3 NFAT-BLA reporter, FRET fluorescence, antagonist mode | inhibition, % at 4.98 µM | 0.27% of 170,000 active | AID 485;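 active = inhibition above the plate cutoff, the mean inhibition of test wells on that plate plus 3 SD, cut at about 28% in these data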;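 note: cells challenged with S1P at its EC80 of 0.8 µM; blue over green emission ratio from cleaved BLA substrate after 4 h stimulation; 0% = S1P-stimulated wells and 100% = unstimulated DMSO-only wells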
S1P4 antag: blocks the human S1P4 receptor | O95977 | 0.26% of 220,000 active | inhibition, % at 4.98 µM | AID 1510 | S1P4-expressing cells, antagonist mode, reporter read-out; in the data active = inhibition above about 29%;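 note: 0% = wells stimulated with agonist and 100% = vehicle wells without agonist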
* = called active by the depositor; i = inactive; nt = not tested or not shown.

SMILES	RAM inhibit	S1P4 ag	KCC2 mod	ROMK mod	S1P3 antag	S1P4 antag
COc1ccc(NC(=O)C2CCN(S(=O)(=O)c3ccc(Br)s3)CC2)cc1OC	10*	-1	-0.94	1.2	5	2
CCN1CCN(CC(=O)Nc2ccc(Cl)c(S(=O)(=O)N(C)C)c2)CC1	1	1	0.51	-0.66	-19	-10
C/C(=N\NC(=O)c1ccccc1O)c1ccc(Br)s1	4	0	11*	0.0079	0	-9
Fc1ccc(NC(=S)N2CCN(C/C=C/c3ccccc3)CC2)c(F)c1	0	-2	-1.8	1.2	-14	-12
CC1CCCCN1c1nnc(NC(=O)c2cc(-c3ccc(Br)cc3)on2)s1 (centres undefined)	3	-2	2.4	nt	nt	-5
CCOC(=O)N1CCC(NC(=O)Cn2ncc3c4ccccc4n(C)c3c2=O)CC1	1	-1	-2.6*	nt	-17	4
CNC(=S)N(Cc1ccc(OC)cc1)C1CC(=O)N(c2ccc(OC)cc2)C1=O (centres undefined)	10*	-2	1.6	nt	nt	-20
CCOC(=O)C1CCCN(Cc2nc(C3CC3)no2)C1 (centres undefined)	nt	1	0.57	nt	5	-18
O=c1oc2c(CN3CCCCC3)c(O)ccc2cc1-c1nc2ccccc2[nH]1	nt	nt	nt	nt	43	nt
Cc1c(/C=N\NC(=O)C2COc3ccccc3O2)c2ccccc2n1C (centres undefined)	0	2	-0.59	nt	11	-4
C=CCn1c(O)c(N=NC(=O)c2ccc3c(c2)OCO3)c2ccccc21	4	-2	1	nt	nt	8
CC(C)(C)c1ccc(OCCCNCc2ccccc2)cc1	-1	1	-2	-0.91	-16	-4
CCOc1ccc(Br)cc1-c1noc(-c2cccs2)n1	8.8*	2	0.48	nt	10	2
C=C(C)c1cccc(C(C)(C)NC(=O)Nc2ncccn2)c1	2	-2	nt	0.0061	-17	-34
O=C(Nc1ccc2c(c1)OCCO2)c1ccc(Br)c(S(=O)(=O)N2CCOCC2)c1	1	3	nt	-1.6	-20	-13
NC(=O)c1c(NC(=O)c2cccs2)sc2c1CCCCCC2	0	0	-0.73	nt	54*	-20
COc1cc(/C=C(\C#N)c2nc3c(s2)CCCC3)ccc1O	9.6*	0	0.15	-1.7	nt	-11
CC(C)c1ccccc1NC(=O)C1CN(S(=O)(=O)c2ccccc2)CCN1S(=O)(=O)c1ccccc1 (centres undefined)	8.6*	0	-2.3	-0.84	1	-10
COc1cc(C2Nc3cccc4cccc(c34)N2)cc(OC)c1O	9.3*	-3	nt	nt	20	-13
CCc1ccc(/C=C2\SC(=S)N(CCC(=O)NC3=NCCS3)C2=O)cc1	9.3*	2	-0.66	-0.97	-10	-26
CCOC(=O)c1nn(-c2cccc(OC)c2)c2nc(CC)c(C#N)c(=O)n12	8.4*	-1	-2	-0.51	0	1
CCCOc1cccc(C2C(C(=O)c3cccs3)=C(O)C(=O)N2Cc2cccnc2)c1 (centres undefined)	nt	0	-0.99	nt	-10	10
Cc1ccsc1/C=C(\C#N)C(=O)Nc1c(C)n(C)n(-c2ccccc2)c1=O	0	0	-1.2	0.39	-15	-4
Cc1ccc(C(=O)NCCSc2ccc(Cl)cc2)cc1S(=O)(=O)Nc1ccccc1	10*	-1	0.017	1.5	nt	-12
CCOC(=O)C1CCCN(CC(=O)Nc2cccc(C(C)=O)c2)C1 (centres undefined)	0	2	0.89	0.39	-11	-14
SMILES	RAM inhibit	S1P4 ag	KCC2 mod	ROMK mod	S1P3 antag	S1P4 antag
COC(=O)CCCC(=O)NC(C)c1cnn(-c2ccccc2C)c1C (centres undefined)	1	10	0.46	0.058	-2	-11
CCCC[n+]1c(-c2ccc(Cl)cc2Cl)csc1Nc1ccccc1	0	-2	0.068	nt	-12	-11
Cc1ccc2nc(SCC3CCCCO3)[nH]c2c1 (centres undefined)	nt	-1	0.044	nt	8	-13
CC(C)N1CC=C2C(C#N)=C(N)C(C#N)(C#N)C(c3ccccc3)C2C1 (centres undefined)	1	1	-0.12	-4.2*	nt	-14
CCSc1nc(C2CC2)cc(-c2ccco2)c1C#N	10*	0	1.2	nt	nt	8
N#C/C(=N\O)c1nc2ccccc2s1	1	-1	-0.22	0.53	-4	7
CC(=O)OCCNc1cc(N2CCN(C)CC2)c2noc3c2c1C(=O)c1ccccc1-3	10*	-1	-0.88	nt	-7	4
CC1(C)CC(=O)c2sc(NS(=O)(=O)c3ccc(F)cc3)nc2C1	2	1	-0.13	1.2	2	-13
O=S(=O)(c1ccccc1)N1CCN(c2nc(-c3cccs3)nc3ccccc23)CC1	2	1	-0.99	-1.2	13	-7
O=C(O)c1ccc(S(=O)(=O)Nc2ccc(O)c(Sc3nc4ccccc4s3)c2)cc1	9.8*	0	0.18	-0.027	9	3
O=C(CCSc1nc(-c2ccco2)cc(C(F)(F)F)n1)NCCc1ccccc1	9.9*	0	-3.1*	nt	-18	-10
CCC(=O)Nc1ccc(C(=O)NNC(=O)COc2cccc(C)c2)cc1	4	-1	-0.33	nt	13	-12
COc1ccc(C(=O)C(OC(=O)c2ccccc2Cl)c2ccccc2)cc1 (centres undefined)	11*	-1	-0.12	nt	-32	-15
O=C(OCCN1C(=O)c2cccc3c(N4CCOCC4)ccc(c23)C1=O)c1cc(Cl)cc(Cl)c1	8.5*	1	i	nt	7	-9
O=C(Oc1ccc(C(=S)N2CCCCC2)cc1)c1ccccc1F	2	0	-0.44	0.33	-29	12
Cc1oc(S(=O)(=O)N2CCOCC2)cc1C(=O)Nc1ccc(Cl)cc1	nt	1	1.3	1.1	5	-4
CCn1c(-c2cc(-c3ccc(C)c(C)c3)nc3ccccc23)n[nH]c1=S	0	0	1.3	0.28	-2	-16
COCCCNC(=S)Nc1ccc2c(c1)OCCO2	0	4	0.92	nt	-7	-12
CCOc1ccc(S(=O)(=O)Nc2ccccc2C(=O)Nc2ccccc2N2CCOCC2)cc1	8.8*	3	-0.16	nt	7	-18
COc1ccccc1C(=O)NNC(=S)NC(=O)c1sc2ccccc2c1Cl	4	5	20*	nt	-5	-5
COc1ccc(/C=C2\SC(=S)NC2=O)cc1OS(=O)(=O)c1ccc(NC(C)=O)cc1	6	2	-2.8	-0.24	-19	-10
COc1cnc(-c2ccccn2)nc1Oc1ccccc1Cl	0	-1	0.089	nt	nt	-8
COc1ccc(Nc2nc(-c3c(C)nc4ncccn34)cs2)cc1	4	-1	-2.1	3.1*	6	-1
COc1ccc(Oc2nc(-c3cccnc3)nc3ccccc23)cc1	nt	0	-0.058	nt	-3	4
CCc1c(C(=O)Nc2cc(C)ccc2OC)[nH]c(C)c1C(C)=O	4	0	-1.3	nt	58*	-11
N#CCCS(=O)(=O)c1nnnn1-c1ccccc1	nt	-7	nt	-4.7*	21	38*
